Results reported in article PMC7862700, “An all-to-all approach to the identification of sequence-specific readers for epigenetic DNA modifications on cytosine”.

Columns and labels:
Assay in all cases: DAPPL (digital affinity profiling via proximity ligation, sequencing); 10 mM Tris-HCl pH 7.5, 50 mM NaCl, 1 mM DTT, 4% glycerol, room temperature, 30 min; GST-TFs on glutathione beads, 16-mer random dsDNA library, 0.1% formaldehyde crosslink after washing; high values mean tight binding
Conditions in all cases: protein: recombinant; tags: N-terminal GST; dsDNA, one strand shown
FLI1 = molecular target: T1, FLI1 (Homo sapiens, UniProt Q01543 1-452)
T1 sequence: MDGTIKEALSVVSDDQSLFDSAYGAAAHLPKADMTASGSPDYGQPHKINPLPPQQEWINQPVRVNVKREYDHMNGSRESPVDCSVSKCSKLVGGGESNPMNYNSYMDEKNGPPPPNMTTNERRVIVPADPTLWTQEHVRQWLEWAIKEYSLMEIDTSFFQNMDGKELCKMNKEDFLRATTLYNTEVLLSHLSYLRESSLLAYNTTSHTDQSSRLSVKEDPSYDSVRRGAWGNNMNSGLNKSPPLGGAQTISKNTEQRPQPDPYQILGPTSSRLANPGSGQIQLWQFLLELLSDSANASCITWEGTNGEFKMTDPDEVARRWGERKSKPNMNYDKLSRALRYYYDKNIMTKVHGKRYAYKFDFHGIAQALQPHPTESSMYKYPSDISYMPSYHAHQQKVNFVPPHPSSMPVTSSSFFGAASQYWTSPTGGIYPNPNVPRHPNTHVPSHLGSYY
In short: (§1)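 After expression in yeast as GST fusions, human transcription factors were bound to glutathione beads, DNA-barcoded and mixed with a tag-only sample. The pools were incubated with 200 nmole of a 16-mer random double-stranded DNA library in Tris/NaCl/DTT/glycerol buffer (30 min, room temperature), washed and crosslinked with 0.1% formaldehyde. Proximity ligation with BsaI/T4 ligase ran for 1 h at 37 °C, before PCR amplification and sequencing on an Illumina NextSeq500. Binding signal is a hexamer's read frequency for a factor divided by its frequency for the tag-only sample.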

ELK1 = molecular target: T2, ELK1 (Homo sapiens, UniProt P19419 1-428)
T2 sequence: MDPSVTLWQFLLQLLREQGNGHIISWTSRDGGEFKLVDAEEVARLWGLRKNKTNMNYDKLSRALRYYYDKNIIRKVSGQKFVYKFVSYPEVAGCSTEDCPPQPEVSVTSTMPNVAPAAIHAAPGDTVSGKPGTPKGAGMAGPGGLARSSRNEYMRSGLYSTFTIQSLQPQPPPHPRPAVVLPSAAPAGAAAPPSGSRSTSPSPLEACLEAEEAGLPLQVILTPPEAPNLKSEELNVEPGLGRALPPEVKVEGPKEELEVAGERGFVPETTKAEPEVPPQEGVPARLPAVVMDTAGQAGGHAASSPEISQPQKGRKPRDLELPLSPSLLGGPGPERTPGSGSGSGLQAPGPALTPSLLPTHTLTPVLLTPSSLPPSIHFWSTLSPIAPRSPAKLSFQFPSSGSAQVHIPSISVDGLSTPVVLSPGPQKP
In short: as §1

GABPA = molecular target: T3, GABPA (Homo sapiens, UniProt Q06546 1-454)
T3 sequence: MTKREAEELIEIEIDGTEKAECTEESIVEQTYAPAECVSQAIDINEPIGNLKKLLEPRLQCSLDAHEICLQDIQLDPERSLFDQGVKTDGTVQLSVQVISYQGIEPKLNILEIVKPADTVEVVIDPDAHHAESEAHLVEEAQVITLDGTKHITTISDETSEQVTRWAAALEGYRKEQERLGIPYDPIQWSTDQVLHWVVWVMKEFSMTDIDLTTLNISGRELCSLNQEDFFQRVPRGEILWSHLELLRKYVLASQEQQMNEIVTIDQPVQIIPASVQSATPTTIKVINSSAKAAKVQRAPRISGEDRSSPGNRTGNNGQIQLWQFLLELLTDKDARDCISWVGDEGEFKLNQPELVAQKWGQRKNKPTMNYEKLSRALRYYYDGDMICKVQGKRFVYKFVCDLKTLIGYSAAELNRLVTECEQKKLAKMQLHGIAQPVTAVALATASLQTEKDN
In short: as §1

ERG = molecular target: T4, ERG (Homo sapiens, UniProt P11308 1-479)
T4 sequence: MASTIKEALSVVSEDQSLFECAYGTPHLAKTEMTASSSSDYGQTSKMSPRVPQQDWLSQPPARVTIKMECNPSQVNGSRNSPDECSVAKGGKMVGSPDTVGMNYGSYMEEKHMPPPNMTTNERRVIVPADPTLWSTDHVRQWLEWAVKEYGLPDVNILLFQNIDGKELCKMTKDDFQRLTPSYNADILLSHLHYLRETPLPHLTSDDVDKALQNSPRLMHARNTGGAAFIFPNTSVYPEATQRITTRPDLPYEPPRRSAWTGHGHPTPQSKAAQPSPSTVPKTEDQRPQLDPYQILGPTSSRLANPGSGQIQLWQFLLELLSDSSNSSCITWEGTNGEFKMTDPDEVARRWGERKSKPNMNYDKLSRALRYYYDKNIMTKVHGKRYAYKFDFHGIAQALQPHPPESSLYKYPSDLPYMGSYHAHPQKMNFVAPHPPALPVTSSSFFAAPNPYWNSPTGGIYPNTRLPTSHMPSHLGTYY
In short: as §1

ELF1 = ELF1 (Homo sapiens, UniProt P32519 1-619)
ELF1, sequence (P32519 whole entry): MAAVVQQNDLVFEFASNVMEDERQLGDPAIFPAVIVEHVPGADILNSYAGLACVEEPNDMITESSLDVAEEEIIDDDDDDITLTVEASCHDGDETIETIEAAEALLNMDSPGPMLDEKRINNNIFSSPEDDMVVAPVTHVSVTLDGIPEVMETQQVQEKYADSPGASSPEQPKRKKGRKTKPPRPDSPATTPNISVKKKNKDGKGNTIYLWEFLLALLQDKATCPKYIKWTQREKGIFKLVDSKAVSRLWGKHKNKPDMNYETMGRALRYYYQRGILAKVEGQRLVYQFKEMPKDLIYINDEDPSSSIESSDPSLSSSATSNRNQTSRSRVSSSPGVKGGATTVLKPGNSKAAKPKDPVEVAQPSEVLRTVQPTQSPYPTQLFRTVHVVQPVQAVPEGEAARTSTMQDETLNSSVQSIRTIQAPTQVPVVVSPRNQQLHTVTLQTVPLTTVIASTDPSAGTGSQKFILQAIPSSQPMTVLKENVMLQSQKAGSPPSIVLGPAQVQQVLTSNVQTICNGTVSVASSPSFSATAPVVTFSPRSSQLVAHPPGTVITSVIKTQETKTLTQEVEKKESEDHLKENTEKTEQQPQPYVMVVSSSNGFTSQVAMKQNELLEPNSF
In short: as §1

EHF = molecular target: T5, EHF (Homo sapiens, UniProt Q9NZC4 1-300)
T5 sequence: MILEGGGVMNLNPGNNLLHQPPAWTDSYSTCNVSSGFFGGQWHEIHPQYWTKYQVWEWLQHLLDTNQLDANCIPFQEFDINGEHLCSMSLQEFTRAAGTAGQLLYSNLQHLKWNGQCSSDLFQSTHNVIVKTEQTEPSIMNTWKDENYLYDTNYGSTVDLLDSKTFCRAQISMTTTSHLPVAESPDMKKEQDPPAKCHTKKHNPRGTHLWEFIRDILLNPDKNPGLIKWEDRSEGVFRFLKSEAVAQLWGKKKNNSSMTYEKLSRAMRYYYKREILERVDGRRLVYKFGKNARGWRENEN
In short: as §1

SPI1 = SPI1 (Homo sapiens, UniProt P17947 1-270)
In short: as §1

ELK3 = molecular target: T6, ELK3 (Homo sapiens, UniProt P41970 1-407)
T6 sequence: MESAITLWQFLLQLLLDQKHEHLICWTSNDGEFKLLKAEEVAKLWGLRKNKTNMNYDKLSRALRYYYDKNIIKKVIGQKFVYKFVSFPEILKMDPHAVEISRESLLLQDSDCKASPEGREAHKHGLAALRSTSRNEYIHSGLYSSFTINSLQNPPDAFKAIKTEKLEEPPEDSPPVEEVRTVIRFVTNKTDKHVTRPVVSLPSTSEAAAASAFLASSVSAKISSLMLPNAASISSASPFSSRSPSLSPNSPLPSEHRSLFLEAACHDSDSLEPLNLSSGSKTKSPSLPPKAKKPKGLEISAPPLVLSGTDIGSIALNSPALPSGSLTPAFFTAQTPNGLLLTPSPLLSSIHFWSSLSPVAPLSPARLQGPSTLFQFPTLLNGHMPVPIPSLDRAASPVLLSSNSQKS
In short: as §1

FEV = molecular target: T7, FEV (Homo sapiens, UniProt Q99581 1-238)
T7 sequence: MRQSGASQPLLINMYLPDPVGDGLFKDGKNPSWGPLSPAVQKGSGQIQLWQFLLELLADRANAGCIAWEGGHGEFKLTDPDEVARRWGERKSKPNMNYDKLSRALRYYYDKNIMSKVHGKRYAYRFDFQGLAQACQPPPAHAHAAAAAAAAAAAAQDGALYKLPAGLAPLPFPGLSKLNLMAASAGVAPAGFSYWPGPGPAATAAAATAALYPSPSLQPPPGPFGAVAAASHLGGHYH
In short: as §1

ETV5 = ETV5 (Homo sapiens, UniProt P41161 1-510)
ETV5, sequence (P41161 whole entry): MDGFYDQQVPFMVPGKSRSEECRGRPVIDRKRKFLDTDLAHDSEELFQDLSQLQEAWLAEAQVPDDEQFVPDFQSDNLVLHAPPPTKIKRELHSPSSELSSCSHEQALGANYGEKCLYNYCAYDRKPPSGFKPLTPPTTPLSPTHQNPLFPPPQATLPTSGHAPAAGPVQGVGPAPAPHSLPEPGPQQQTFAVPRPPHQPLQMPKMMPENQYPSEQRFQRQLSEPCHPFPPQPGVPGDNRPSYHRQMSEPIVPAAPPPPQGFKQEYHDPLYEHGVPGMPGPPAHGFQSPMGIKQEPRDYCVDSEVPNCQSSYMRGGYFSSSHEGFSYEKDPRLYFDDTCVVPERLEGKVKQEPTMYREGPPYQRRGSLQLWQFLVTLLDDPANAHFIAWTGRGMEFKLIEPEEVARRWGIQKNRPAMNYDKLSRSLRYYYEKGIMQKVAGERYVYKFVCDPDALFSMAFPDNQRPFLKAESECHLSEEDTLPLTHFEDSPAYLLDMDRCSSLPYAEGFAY
In short: as §1

SPIC = molecular target: T8, SPIC (Homo sapiens, UniProt Q8N5J4 1-248)
T8 sequence: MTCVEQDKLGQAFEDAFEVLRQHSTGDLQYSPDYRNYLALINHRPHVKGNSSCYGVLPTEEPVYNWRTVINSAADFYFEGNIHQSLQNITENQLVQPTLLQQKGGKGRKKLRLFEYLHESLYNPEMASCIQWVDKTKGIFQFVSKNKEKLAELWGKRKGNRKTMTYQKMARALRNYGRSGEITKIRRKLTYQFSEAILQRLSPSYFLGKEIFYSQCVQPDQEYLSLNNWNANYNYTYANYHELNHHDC
In short: as §1

ELF4 = ELF4 (Homo sapiens, UniProt Q99607 1-663)
ELF4, sequence (Q99607 whole entry): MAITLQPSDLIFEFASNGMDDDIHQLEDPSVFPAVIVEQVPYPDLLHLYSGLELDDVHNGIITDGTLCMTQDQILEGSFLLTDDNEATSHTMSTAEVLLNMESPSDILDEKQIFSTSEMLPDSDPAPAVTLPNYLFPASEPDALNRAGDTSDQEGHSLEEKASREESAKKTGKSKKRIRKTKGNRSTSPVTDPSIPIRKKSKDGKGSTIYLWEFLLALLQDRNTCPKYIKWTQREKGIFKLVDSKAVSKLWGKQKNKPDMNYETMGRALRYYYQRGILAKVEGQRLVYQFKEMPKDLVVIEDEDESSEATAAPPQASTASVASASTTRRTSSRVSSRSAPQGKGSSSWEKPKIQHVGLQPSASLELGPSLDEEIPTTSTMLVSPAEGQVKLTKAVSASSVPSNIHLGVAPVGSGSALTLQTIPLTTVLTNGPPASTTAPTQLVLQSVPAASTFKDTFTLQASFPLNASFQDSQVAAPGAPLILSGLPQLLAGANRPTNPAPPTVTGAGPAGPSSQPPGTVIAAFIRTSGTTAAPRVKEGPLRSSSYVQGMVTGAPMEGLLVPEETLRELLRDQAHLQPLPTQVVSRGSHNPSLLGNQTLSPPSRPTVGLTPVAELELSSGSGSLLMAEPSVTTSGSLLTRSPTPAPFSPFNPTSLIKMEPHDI
In short: as §1

ELK4 = molecular target: T9, ELK4 (Homo sapiens, UniProt P28324-2 1-405)
T9 sequence: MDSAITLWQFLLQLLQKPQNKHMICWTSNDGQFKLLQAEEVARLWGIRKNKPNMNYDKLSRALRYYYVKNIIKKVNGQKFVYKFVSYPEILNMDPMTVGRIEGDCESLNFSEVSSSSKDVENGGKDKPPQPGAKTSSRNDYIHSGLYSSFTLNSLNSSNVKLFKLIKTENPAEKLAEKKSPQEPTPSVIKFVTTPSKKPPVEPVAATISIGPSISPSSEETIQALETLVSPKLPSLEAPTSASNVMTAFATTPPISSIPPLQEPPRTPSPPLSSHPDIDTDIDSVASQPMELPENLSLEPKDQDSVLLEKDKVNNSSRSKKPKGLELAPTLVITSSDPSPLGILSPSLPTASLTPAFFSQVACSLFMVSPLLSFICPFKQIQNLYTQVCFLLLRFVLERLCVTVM
In short: as §1

ETV2 = molecular target: T10, ETV2 (Homo sapiens, UniProt O00321 1-342)
T10 sequence: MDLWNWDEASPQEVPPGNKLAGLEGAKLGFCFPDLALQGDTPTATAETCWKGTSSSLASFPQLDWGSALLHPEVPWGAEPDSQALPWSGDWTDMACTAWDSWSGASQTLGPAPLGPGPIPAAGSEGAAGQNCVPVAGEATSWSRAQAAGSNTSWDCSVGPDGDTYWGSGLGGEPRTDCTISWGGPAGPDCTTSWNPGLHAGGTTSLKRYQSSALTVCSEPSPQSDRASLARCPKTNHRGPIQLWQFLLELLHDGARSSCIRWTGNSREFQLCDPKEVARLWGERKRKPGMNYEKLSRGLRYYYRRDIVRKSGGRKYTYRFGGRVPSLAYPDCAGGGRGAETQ
In short: as §1

ELF3 = molecular target: T11, ELF3 (Homo sapiens, UniProt P78545 1-371)
T11 sequence: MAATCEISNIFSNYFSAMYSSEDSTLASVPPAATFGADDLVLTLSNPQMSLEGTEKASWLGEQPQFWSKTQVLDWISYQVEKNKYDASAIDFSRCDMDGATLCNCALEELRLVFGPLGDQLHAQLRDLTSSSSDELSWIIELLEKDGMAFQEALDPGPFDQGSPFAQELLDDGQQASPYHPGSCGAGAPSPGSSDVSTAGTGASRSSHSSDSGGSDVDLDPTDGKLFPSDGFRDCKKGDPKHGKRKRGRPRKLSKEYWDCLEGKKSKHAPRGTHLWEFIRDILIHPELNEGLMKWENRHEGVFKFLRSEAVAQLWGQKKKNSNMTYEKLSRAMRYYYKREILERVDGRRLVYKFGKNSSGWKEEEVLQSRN
In short: as §1

ETV1 = ETV1 (Homo sapiens, UniProt P50549 1-477)
ETV1, sequence (P50549 whole entry): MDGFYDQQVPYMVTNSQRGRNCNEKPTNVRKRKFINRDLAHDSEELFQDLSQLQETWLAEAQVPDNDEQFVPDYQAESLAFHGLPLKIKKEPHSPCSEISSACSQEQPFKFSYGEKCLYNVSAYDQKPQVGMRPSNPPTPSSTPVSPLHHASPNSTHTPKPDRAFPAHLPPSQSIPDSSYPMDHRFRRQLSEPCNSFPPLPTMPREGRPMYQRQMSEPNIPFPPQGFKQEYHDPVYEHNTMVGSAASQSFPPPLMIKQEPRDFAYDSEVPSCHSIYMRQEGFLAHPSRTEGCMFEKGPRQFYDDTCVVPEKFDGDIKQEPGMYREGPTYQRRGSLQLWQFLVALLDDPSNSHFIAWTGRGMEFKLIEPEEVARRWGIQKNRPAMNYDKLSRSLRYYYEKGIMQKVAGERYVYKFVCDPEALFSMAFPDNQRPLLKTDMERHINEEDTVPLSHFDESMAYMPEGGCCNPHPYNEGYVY
In short: as §1

SPIB = SPIB (Homo sapiens, UniProt Q01892 1-262)
SPIB, sequence (Q01892 whole entry): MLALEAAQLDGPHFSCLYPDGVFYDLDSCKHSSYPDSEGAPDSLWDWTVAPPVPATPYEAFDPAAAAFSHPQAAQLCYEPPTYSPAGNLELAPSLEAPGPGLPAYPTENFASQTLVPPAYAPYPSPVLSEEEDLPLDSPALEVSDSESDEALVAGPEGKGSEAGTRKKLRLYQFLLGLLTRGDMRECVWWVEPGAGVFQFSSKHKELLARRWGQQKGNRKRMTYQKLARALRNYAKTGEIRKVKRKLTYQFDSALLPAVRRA
In short: as §1

Row | Sequence | binding signal (FLI1) | binding signal (ELK1) | binding signal (GABPA) | binding signal (ERG) | binding signal (ELF1) | binding signal (EHF) | binding signal (SPI1) | binding signal (ELK3) | binding signal (FEV) | binding signal (ETV5) | binding signal (SPIC) | binding signal (ELF4) | binding signal (ELK4) | binding signal (ETV2) | binding signal (ELF3) | binding signal (ETV1) | binding signal (SPIB)
1 | CAACAA | 1.08 fold enrichment (6-mer frequency, TF over GST control) | 1.08 fold enrichment (6-mer frequency, TF over GST control) | 1.1 fold enrichment (6-mer frequency, TF over GST control) | 1.01 fold enrichment (6-mer frequency, TF over GST control) | 1.06 fold enrichment (6-mer frequency, TF over GST control) | 1.05 fold enrichment (6-mer frequency, TF over GST control) | 1.02 fold enrichment (6-mer frequency, TF over GST control) | 1.12 fold enrichment (6-mer frequency, TF over GST control) | 1.05 fold enrichment (6-mer frequency, TF over GST control) | 1.02 fold enrichment (6-mer frequency, TF over GST control) | 1.06 fold enrichment (6-mer frequency, TF over GST control) | 1.13 fold enrichment (6-mer frequency, TF over GST control) | 1.02 fold enrichment (6-mer frequency, TF over GST control) | 1.08 fold enrichment (6-mer frequency, TF over GST control) | 1.2 fold enrichment (6-mer frequency, TF over GST control) | 1.05 fold enrichment (6-mer frequency, TF over GST control) | –
2 | TGCTGT | 1.03 fold enrichment (6-mer frequency, TF over GST control) | 1 fold enrichment (6-mer frequency, TF over GST control) | – | – | 1.09 fold enrichment (6-mer frequency, TF over GST control) | 1.13 fold enrichment (6-mer frequency, TF over GST control) | – | – | 1.01 fold enrichment (6-mer frequency, TF over GST control) | 1.06 fold enrichment (6-mer frequency, TF over GST control) | 1.18 fold enrichment (6-mer frequency, TF over GST control) | 1.06 fold enrichment (6-mer frequency, TF over GST control) | 1.19 fold enrichment (6-mer frequency, TF over GST control) | 1.15 fold enrichment (6-mer frequency, TF over GST control) | 1.12 fold enrichment (6-mer frequency, TF over GST control) | 1.17 fold enrichment (6-mer frequency, TF over GST control) | 1 fold enrichment (6-mer frequency, TF over GST control)
3 | CAAGGT | 1.1 fold enrichment (6-mer frequency, TF over GST control) | 1.13 fold enrichment (6-mer frequency, TF over GST control) | 1.03 fold enrichment (6-mer frequency, TF over GST control) | 1.07 fold enrichment (6-mer frequency, TF over GST control) | 1.05 fold enrichment (6-mer frequency, TF over GST control) | 1.13 fold enrichment (6-mer frequency, TF over GST control) | 1.02 fold enrichment (6-mer frequency, TF over GST control) | 1.12 fold enrichment (6-mer frequency, TF over GST control) | 1.04 fold enrichment (6-mer frequency, TF over GST control) | 1.04 fold enrichment (6-mer frequency, TF over GST control) | 1 fold enrichment (6-mer frequency, TF over GST control) | 1.11 fold enrichment (6-mer frequency, TF over GST control) | 1.16 fold enrichment (6-mer frequency, TF over GST control) | 1.12 fold enrichment (6-mer frequency, TF over GST control) | 1.15 fold enrichment (6-mer frequency, TF over GST control) | 1.13 fold enrichment (6-mer frequency, TF over GST control) | –
